Rows were chosen to be rich in hits. Some 2.3% of all compounds tested hit in one or more screens of this group.
FBPA coupling cs: inhibits coupling enzyme system, counter-screen for aldolase hits | coupling enzyme system counterscreen, AmpLite Red fluorescence | activity change, negative = inhibition, % at 58.2 µM, hits read low | 290,000 compounds, 0.67% hits | AID 2472; in the data active means activity change below about -30%
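Counterscreen of the coupled detection system alone, without aldolase: glyceraldehyde-3-phosphate coupling enzymes plus AmpLite Red readout. Compounds at 57.5 uM final, 10 min RT preincubation, 20 min RT reaction, fluorescence 525/598 nm.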
USP1-UAF1 inh: blocks the human USP1/UAF1 deubiquitinase complex. O94782. recombinant USP1/UAF1, Ub-Rhodamine cleavage fluorescence. Potency, µM (highest dose often 57.1 µM), without a hit: top-dose activity change, negative = inhibition, hits mostly inhibitors. 390,000 compounds, 0.23% hits; further: potency means the concentration at half of the fitted maximal effect; nearly all actives have a fitted effect of over 60% in size
Target sequence (O94782 whole entry, looked up): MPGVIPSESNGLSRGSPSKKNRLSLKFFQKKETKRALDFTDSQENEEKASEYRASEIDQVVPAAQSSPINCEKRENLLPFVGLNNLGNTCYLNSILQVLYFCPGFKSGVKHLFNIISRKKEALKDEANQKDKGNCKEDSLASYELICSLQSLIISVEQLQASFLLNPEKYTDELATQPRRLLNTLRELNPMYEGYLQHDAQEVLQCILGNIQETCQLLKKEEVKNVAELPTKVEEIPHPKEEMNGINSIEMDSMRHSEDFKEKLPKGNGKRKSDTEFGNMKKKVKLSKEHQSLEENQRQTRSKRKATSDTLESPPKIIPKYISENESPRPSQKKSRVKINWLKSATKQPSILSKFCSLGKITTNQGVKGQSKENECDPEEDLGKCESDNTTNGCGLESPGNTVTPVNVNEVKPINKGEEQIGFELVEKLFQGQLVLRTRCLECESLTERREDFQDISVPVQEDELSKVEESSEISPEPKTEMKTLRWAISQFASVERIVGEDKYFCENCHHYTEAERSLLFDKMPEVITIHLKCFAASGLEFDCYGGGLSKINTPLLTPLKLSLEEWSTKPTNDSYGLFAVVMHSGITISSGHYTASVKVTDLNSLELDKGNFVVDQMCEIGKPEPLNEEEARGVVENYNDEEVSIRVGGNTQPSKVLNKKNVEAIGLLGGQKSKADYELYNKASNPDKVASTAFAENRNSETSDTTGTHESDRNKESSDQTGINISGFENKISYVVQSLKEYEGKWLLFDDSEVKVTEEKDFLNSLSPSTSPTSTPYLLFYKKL
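USP1/UAF1 complex at 1 nM was preincubated with compound for 15 min at room temperature, then Ub-Rho substrate (150nM final) was added. Fluorescence (480/540 nm) was read kinetically, 6 reads every 60 seconds.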
Tau fluor cs: counter-screen for tau fibril formation inhibitors; tau K18 P301L Alexa594 fluorescence, heparin fibrillization; Potency, µM (series often up to 57.7 µM), for inactives: at the top dose activity change, negative = decrease; 280,000 compounds, 0.93% hits; further: potency means the concentration at half of the fitted maximal effect; nearly all actives have a fitted effect of over 55% in size
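Human tau K18 P301L (15 uM unlabeled, 0.24 uM Alexa 594-labeled) in 100 mM sodium acetate pH 7 with 20 uM heparin, 6 hr at 37 C. ThT 30 uM added, 1 hr ambient; Alexa 594 FP and total fluorescence read at 555/632 nm.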
Tau FP inhib: tau fibrillization inhibition (FP); P10636; K18 P301L tau heparin fibrillization, Alexa594 FP, 6 h; Potency, µM (top dose mostly 57.7 µM), inactives show at the highest dose activity, negative = inhibition, hits mostly inhibitors; 280,000 compounds, 0.39% hits; AID 1468; further: potency means the concentration at half of the fitted maximal effect; nearly all actives have a fitted effect of over 55% in size
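Read-out: fluorescence polarization of Alexa 594-labeled tau (0.24 uM), 555 nm excitation, 632 nm emission. Mixtures held 15 uM unlabeled K18 P301L, compound and 20 uM heparin, pH 7 acetate buffer, incubated 6 hr at 37 C.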
Tau fibril ThT: tau fibrillization inhibition (ThT binding) | P10636 | recombinant tau K18 P301L, heparin-induced fibrillization, ThT fluorescence | Potency, µM (titrated, usually from 57.4 µM), for inactives: at the highest dose activity, negative = inhibition, most hits filed as inhibitors | 270,000 compounds, 2.1% hits; further: potency means the concentration at half of the fitted maximal effect; nearly all actives have a fitted effect of over 55% in size
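ThT emission at 510 nm, taken 1 hr after adding 30 uM dye, quantifies aggregates formed when 20 uM heparin acts on human tau K18 P301L for 6 hr at 37 C.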
* marks the source's active call; other numbers are inactive results; ? = inconclusive; · = no result given; [ ] = dose if it differs, or a comment. Unless noted, the call rests on the fitted dose curve; in most records, active means well fitted curve in the direction sought with a large enough effect; inconclusive means small, poorly fitted or top-dose-only effect, or another doubt; inactive means no such curve, though single readings can be large; an effect the other way counts as inactive or inconclusive. On the % scale 0 is the no-effect control and ±100 the full control effect.

SMILES | FBPA coupling cs | USP1-UAF1 inh | Tau fluor cs | Tau FP inhib | Tau fibril ThT
COc1ccc(Cl)cc1N1C(=O)c2cccnc2C1=O | 2 | -9% | · | · | ·
COc1ccc(Nc2cc(C(=O)NCCCOC(C)C)c3ccccc3n2)c(OC)c1 | 2 | -24% | · | · | ·
COc1ccccc1N(C(=O)c1ccco1)C(C(=O)NC1CCCCC1)c1cc(OC)c(OC)c(OC)c1 (centres undefined) | 0 | -24% | · | · | ·
O=C1C2C3C=CC(C3)C2C(=O)N1CNc1ccc(O)cc1 (centres undefined) | -54* | · | ? | 8.9µM* | 3.2µM*
NS(=O)(=O)c1ccc(NC(=S)NCCc2ccccc2)cc1 | 0 | -3% | -3% | -7% | 10%
CCC(=O)N1CCN(c2ccc(NC(=O)c3ccc([N+](=O)[O-])o3)cc2Cl)CC1 | -11 | 0% | ? | 3% | 11µM*
COc1ccc(NC(=O)CC2Nc3cc(C)c(C)cc3NC2=O)c([N+](=O)[O-])c1 (centres undefined) | 4 | -22% | ? | ? | 11µM*
CCOc1cccc(CNc2ccc(O)cc2)c1OCc1ccc(Cl)cc1 | -51* | 25µM* | ? | 13µM* | 8.9µM*
Cc1ccc(CNC(=O)C2CCC(=O)N(Cc3cccc(C(F)(F)F)c3)C2)o1 (centres undefined) | · | -15% | · | · | ·
COC(=O)C1=C(C)Nc2sc(C(N)=O)c(N)c2C1c1ccncc1 (centres undefined) | -13 | -9% | 4% | 0% | 8%
CC(C)=CCC/C(C)=C/CO/N=C1/C[C@@H](O)[C@@H](O)[C@@H]2[C@@H]3C(=O)N(Cc4ccc5c(c4)OCO5)C(=O)[C@H]3CC[C@H]12 | 0 | · | -13%[11.6 µM] | -1%[11.6 µM] | -7%[11.5 µM]
C/C(=N\NC(=O)c1cccc(N/N=C(\C)c2cc(O)ccc2O)c1)c1cc(O)ccc1O | -1 | -17% | ? | ? | 28µM*
CC(C)C(=O)N(c1cc2sc(=O)oc2c2ccccc12)S(=O)(=O)c1cccs1 | -16 | -16% | ? | ? | 16µM*
Cc1cccc(NS(=O)(=O)c2cc(NC(=O)CC(=O)c3ccc([N+](=O)[O-])cc3)ccc2C)c1 | -1 | · | 7.9µM*[quencher] | -6% | ?
O=C(Nc1sc2c(c1C(=O)O)CCCC2)c1ccc(Cl)cc1 | -36* | -21% | · | · | ·
C/C(=N/Nc1ccc(C(=O)O)cc1)c1ccc(O)c(O)c1O | -34* | -14% | -22% | ? | 11µM*
O=C1c2cccc3c(O)ccc(c23)C(=O)N1Cc1ccccc1 | 9 | 6.3µM* | ? | 9% | ?
CC1(C)Oc2cc(N)c([N+](=O)[O-])cc2O1 | 1 | -3% | 4% | 0% | -22%
Nn1cnnc1N/N=C/c1cc(Br)cc(Br)c1O | -13 | -12% | ? | -10% | 14µM*
CCN(CC)S(=O)(=O)c1cc(C)ccc1NC(=S)Nc1cccnc1 | -2 | -31% | ? | 32µM* | 8%
Cc1ccc(NC(=O)CSc2nnc(-c3ccco3)c(-c3ccco3)n2)cc1 | -18 | -17% | ? | ? | 7.9µM*
Fc1cnc(N2CCOCC2)nc1N1CCc2ccccc21 | -1 | -18% | -11% | -3% | -16%
Cc1ccc(NC(=O)CNNC(=O)c2cccc([N+](=O)[O-])c2)cc1[N+](=O)[O-] | · | 4% | · | · | ·
Clc1ccc(-c2nc3cnccn3c2Nc2ccc3c(c2)OCO3)cc1 | 1 | -10% | 14µM*[quencher] | ? | ?
N=c1c[n+](N2CCOCC2)[n-]o1 | 4 | -1% | -20% | ? | 13µM*
SMILES | FBPA coupling cs | USP1-UAF1 inh | Tau fluor cs | Tau FP inhib | Tau fibril ThT
Cc1oc(-c2ccccc2)cc1C(=O)Nc1ccc(N(C)C)cc1 | -3 | ? | 14µM*[quencher] | 5% | 13µM*
Cc1ccc(C(=O)N2c3ccccc3OCC2C)cc1 (centres undefined) | 0 | ? | · | · | ·
Cc1ccccc1C(=O)OCc1cc(=O)n2c(C)csc2n1 | · | -3% | -16% | -9% | ?
COc1ccc(C2/C=C\CN(C(=O)c3ccccc3)C(Cc3ccccc3)C(=O)N2Cc2ccc(F)cc2)cc1 (centres undefined) | 1 | · | · | · | ·
COC(=O)c1sccc1S(=O)(=O)N(CC(=O)Nc1cc(F)ccc1F)c1ccc(C)c(C)c1 | · | -19% | ? | -11% | -13%
N#Cc1c(C(F)(F)F)cc(C2CC2)nc1N1CCCC1 | -34* | -9% | -14% | -13% | -15%
CC(=O)c1ccc(NC(=O)c2nc3ccccc3n(C)c2=O)cc1 | · | -8% | -5% | -7% | ?
N#Cc1c(N)nc(N2CCCC2)c(C#N)c1-c1ccc(Cl)cc1 | 0 | -26% | -6% | ? | 4%
CC(C)N(C(=O)Nc1ccc2nsnc2c1)C(C)C | -37* | 6.3µM* | ? | ? | ?
CCOC(=O)N=Nc1c(O)n(CC)c2ccccc12 | 0 | -14% | -4% | 2% | -12%
C/C(=C\C(=O)c1ccccc1)Nc1ccc(O)cc1 | -31* | -13% | ? | 7% | ?
COc1ccc2nc(N3CCCC3)c(C#N)cc2c1 | -6 | 28µM* | -23% | -3% | ?
Cc1cccc(C2C3=C(Nc4[nH]n(-c5ccccc5)c(=O)c42)c2ccccc2C3=O)c1 (centres undefined) | 2 | -24% | ? | -3% | 16µM*
O=C(O)c1cc(-c2ccc(/C=C3\NC(=O)N(c4ccccc4)C3=O)o2)ccc1Cl | -14 | -22% | -25% | -17% | ?
CCOC(=O)/C(=C/C=C1\Sc2cc(OCC)c(OCC)cc2N1CC)C(C)=O | -3 | 22µM* | -30% | 5% | ?
CCOC(=O)C1CCCN(C(=O)Cn2ncc3c4ccccc4n(Cc4ccc(F)cc4)c3c2=O)C1 (centres undefined) | · | -7% | -6% | 2% | -4%
COc1cc(/C=C/C(=O)N2CCN(C(=O)/C=C/c3cc(OC)c(OC)c(OC)c3)CC2)cc(OC)c1OC | -1 | -18% | · | · | ·
